Source: PubChem BioAssay AID504332 (National Center for Advancing Translational Sciences (NCATS), 2011)
The whole screen tested about 350,000 compounds, of which about 31,000 (8.9%) were called active. Inconclusive results (about 15%) are left out. This is one part of a sample in which actives are shown more often than they occur. Calls follow the shape of the dose curve; as a rule, active = well fitted inhibition curve with a large enough effect; inconclusive = small, poorly fitted or top-dose-only effect; inactive = no such curve, though single readings can be large or run the other way.
% is scaled to controls: 0 for no effect and ±100 for the full control effect; potency is read from the fitted curve at half-maximal effect.
Also: nearly all actives have a fitted effect of over 75% in size.

The molecules below were run against Histone-lysine N-methyltransferase EHMT2 (Homo sapiens) (UniProt Q96KQ7) (assay: qHTS Assay for Inhibitors of Histone Lysine Methyltransferase G9a). Conditions: G9a H3K9 monomethylation, AlphaScreen, 2 h; series mostly up to 59 µM; activity, negative = inhibition: at the top concentration.
Sequence of Histone-lysine N-methyltransferase EHMT2 (Homo sapiens) (Q96KQ7 913-1193 limits assumed): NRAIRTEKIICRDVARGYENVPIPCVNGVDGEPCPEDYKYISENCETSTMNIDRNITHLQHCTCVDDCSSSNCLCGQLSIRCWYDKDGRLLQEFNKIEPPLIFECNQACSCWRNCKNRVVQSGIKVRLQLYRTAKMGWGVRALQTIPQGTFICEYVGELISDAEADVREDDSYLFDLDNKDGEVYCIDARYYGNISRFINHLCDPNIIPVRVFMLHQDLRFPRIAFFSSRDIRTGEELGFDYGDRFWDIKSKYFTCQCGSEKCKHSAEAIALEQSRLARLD
Summary of the method: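 AlphaScreen read-out: biotin-H3K9 peptide (500 nM) methylation by 20 nM enzyme with 20 uM SAM, 2 h at room temperature after 15 min compound preincubation; anti-monomethyl H3K9 antibody plus donor/acceptor beads, 10 min dark.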
`CCC(=O)Nc1ccc(-c2ccc(N3CCCCC3)nn2)cc1` was tested, and the “activity, negative = inhibition” value was 8.38% (inactive). `CCOc1cccc2c1N[C@@H](c1ccc(C(=O)O)cc1)[C@H]1CC=C[C@@H]21` was tested, and the Potency was 4.47 µM (active). With `COc1ccc(S(=O)(=O)N2CCOCC2)cc1NC(=O)CSc1cc(C)ccc1C` the activity, negative = inhibition was 3.19% [at 0.501 µM] (inactive). `COc1ccc(NC(C)=O)cc1NC(=O)CN1CCN(c2ccc(F)cc2)CC1` was tested, and the “activity, negative = inhibition” value was 2.49% (inactive). `O=S(=O)(c1ccc(F)cc1)N1CCN(Cc2ccccc2C(F)(F)F)CC1` was tested, and the Potency was 10 µM (active). `CNC(=O)c1ccc(-c2nc(CN3CCc4ccccc43)c(C)o2)cc1` was tested, and the activity, negative = inhibition was -0.994% [at 12.7 µM] (inactive). With `CC1CCCC(C)N1C(=O)COC(=O)COc1ccccc1C#N` (configuration not stated) the Potency was “inactive”. `Cc1cn(C)c(CC(=O)NCc2ccc(Cl)cc2)c1C(=O)O` was tested, and the “activity, negative = inhibition” value was 5.99% (inactive). In the case of `CC(=O)NCC(=O)NC1CCCc2c1cnn2-c1ccccc1F` (configuration not stated), the “activity, negative = inhibition” value is reported as 11.3% [at 0.501 µM] (inactive). In the case of `COc1ccc2c3c(c(=O)oc2c1)C1O[C@](CCCCN2C(=O)c4ccccc4C2=O)(Cc2c1ccc1ccccc21)O3`, the “activity, negative = inhibition” value is reported as -1.18% [at 2.33 µM] (inactive). `CCc1cccc(NC(=O)COC(=O)C2CCN(c3ccc(C(F)(F)F)cn3)CC2)c1` was tested, and the “activity, negative = inhibition” value was 10.8% [at 0.501 µM] (inactive). With `CCCCCn1c(CCCNC(=O)c2ccccc2OC)nc2ccccc21` the “activity, negative = inhibition” value was -4.32% (inactive). In the case of `Cc1ccc(N2C(=O)CC(Nc3cccc4ccccc34)C2=O)cc1` (configuration not stated), the Potency is reported as 14.1 µM (active). For `CCS(=O)(=O)C1=NSC2=NC(=O)/C(=C\c3cc(C)n(-c4cccc(OC)c4)c3C)C(=N)N21`, the “activity, negative = inhibition” value was 8.92% (inactive). In the case of `COC(=O)c1cc(Cl)c(NC(=O)c2ccco2)cc1OC`, the “activity, negative = inhibition” value is reported as 13.8% (inactive). With `Cc1cccc(-n2c(=O)c3c(c4cc(C)ccc4n3C)n(CC(=O)Nc3ccccc3Cl)c2=O)c1` the “activity, negative = inhibition” value was -5.06% (inactive). For `CC(C)(C)OC(=O)N1CCC(c2c(C(=O)Nc3ccc4c(c3)OCO4)cnn2-c2ccccc2)CC1`, the “activity, negative = inhibition” value was -5.36% (inactive). For `Cc1ccc(NC(=S)N(CCN(C)C)Cc2cccs2)cc1C`, the “activity, negative = inhibition” value was -39.7% [at 102 µM] (inactive). `CC(C)CCN(C(=O)Nc1ccc(Cl)c(Cl)c1)C(C)c1cccs1` (configuration not stated) was tested, and the “activity, negative = inhibition” value was 24.7% (inactive). For `CC(C)CCN1CCN=C1N(C)C`, the “activity, negative = inhibition” value was 11% [at 2.33 µM] (inactive). For `COc1ccc(CN2CCc3nc(Nc4ccccc4)ncc3C2)c(OC)c1OC`, the “activity, negative = inhibition” value was -1.92% (inactive). For `O=C(CSc1nnnn1C1CCCC1)N1CCCCC1`, the “activity, negative = inhibition” value was -8.4% [at 102 µM] (inactive). `Cc1ccc(CNC(=O)CC(NC(=O)c2ccccc2)c2ccccc2)cc1` (configuration not stated) was tested, and the activity, negative = inhibition was 12.4% [at 12.7 µM] (inactive). `CCOC(=O)c1ccc(NC(=O)CCS(=O)(=O)c2ccc3c(c2)oc(=O)n3C)cc1` was tested, and the “activity, negative = inhibition” value was -6.14% (inactive). In the case of `Cc1cc(CN(C)C(=O)c2cc(COc3ccc(C)c(C)c3)on2)n[nH]1`, the activity, negative = inhibition is reported as 25.5% [at 102 µM] (inactive). With `CCN(Cc1ccccc1)C(=O)c1cn(-c2cccc(OC)c2)c(=O)c2ccccc12` the Potency was 11.2 µM (active). With `O=C(NCCC1CCCCN1S(=O)(=O)c1ccccc1)C(=O)NCC1CCCO1` (configuration not stated) the “activity, negative = inhibition” value was 10.2% [at 0.501 µM] (inactive). With `Cc1ccc2nc(SCC(=O)N3CC(C)OC(C)C3)nc(=O)n2c1` (configuration not stated) the activity, negative = inhibition was -2.71% [at 102 µM] (inactive). With `Cc1cc(O)c(C(=O)/C=C/c2c(F)c(F)c(F)c(F)c2F)c(=O)o1` the “activity, negative = inhibition” value was -25.4% [at 2.33 µM] (inactive). With `CCC(Sc1nc2n[nH]c(C)c2c(=N)n1-c1ccccc1Cl)C(=O)N(CC)CC` (configuration not stated) the “activity, negative = inhibition” value was 20.7% (inactive). For `N/C(=N\OS(=O)(=O)c1cccc([N+](=O)[O-])c1)c1ccncc1`, the Potency was 10 µM (active). In the case of `COc1ccc(C(=O)/C=C/Nc2ccccn2)cc1`, the “activity, negative = inhibition” value is reported as 11.7% [at 102 µM] (inactive). `CCc1noc(C)c1C(=O)Oc1ccc(N(C)S(=O)(=O)c2ccc(C)c(C)c2)cc1` was tested, and the “activity, negative = inhibition” value was 15.4% [at 12.7 µM] (inactive). With `CC(=O)Nc1ccc(Nc2cc(C)nc(Nc3ccc(NC(C)=O)cc3)n2)cc1` the “activity, negative = inhibition” value was -6.09% [at 2.33 µM] (inactive). In the case of `CCOc1ccccc1NC(=O)CN1CCN(S(=O)(=O)c2ccc(Br)cc2)CC1`, the “activity, negative = inhibition” value is reported as -10.2% (inactive). With `O=C(COc1ccccc1)NCc1ccc2c(c1)CCN2C(=O)c1ccc(F)cc1` the “activity, negative = inhibition” value was -0.362% (inactive). For `CCN1C(=NCCc2cccnc2)N[C@@H](c2ccccc2)[C@H](C(=O)OC)[C@H]1C`, the activity, negative = inhibition was -5.2% [at 12.7 µM] (inactive). `C[C@@]12C(=O)N(c3cccc(Br)c3)C(=O)N1[C@H](c1ccc(Cl)cc1)[C@@H]1C(=O)N(C3CCCCC3)C(=O)[C@@H]12` was tested, and the activity, negative = inhibition was -8.19% [at 102 µM] (inactive). For `CCC(C)N(C(=O)CSc1ncnc2c1cnn2-c1ccccc1)C1CCS(=O)(=O)C1` (configuration not stated), the “activity, negative = inhibition” value was 17.2% [at 2.33 µM] (inactive). With `Cc1cccc(-n2ncc(C(=O)N3CCC(C)CC3)c2C2CCN(C(=O)OC(C)(C)C)CC2)c1` the “activity, negative = inhibition” value was -23.8% (inactive). With `Cc1cccc(NS(=O)(=O)c2cccc(C(=O)NNC(=O)c3ccccc3O)c2)c1` the “activity, negative = inhibition” value was 56.9% [at 12.7 µM] (inactive). With `CC(C)CC(=O)N1CCN(Cc2ccccc2Br)CC1` the Potency was 20 µM (active). In the case of `N#Cc1ccc(C(=O)OCC(=O)NC(=O)NC2CCCCC2)cc1`, the “activity, negative = inhibition” value is reported as 13.4% [at 2.33 µM] (inactive). For `Cc1cc(=O)n2nc(N3CCCC(C(=O)NCCC4=CCCCC4)C3)sc2n1` (configuration not stated), the “activity, negative = inhibition” value was 4.22% [at 12.7 µM] (inactive). `Cc1cc(N2CCOCC2)nc2ccc(NC(=S)N3CCN(Cc4ccccc4)CC3)cc12` was tested, and the Potency was 50.1 µM (active). `O=C(c1cc(-c2ccco2)nc2ccccc12)N(Cc1nnc(-c2ccc(Cl)cc2)o1)C1CC1` was tested, and the Potency was 5.01 µM (active). In the case of `O=C(/C=C/c1ccccc1)Nc1cc(-c2nc3cc(Cl)ccc3o2)ccc1Cl`, the “activity, negative = inhibition” value is reported as 10.9% (inactive). With `N/C(=N\OC(=O)c1ccc2c(c1)OCO2)c1ccc(Br)cc1` the activity, negative = inhibition was -36.4% [at 102 µM] (inactive). `CCN(C(=O)c1cc([N+](=O)[O-])ccc1NCc1cccnc1)c1ccccc1` was tested, and the “activity, negative = inhibition” value was 19% [at 102 µM] (inactive). With `CN(C(=O)CN1C(=O)NC(C)(CCc2ccccc2)C1=O)c1ccccc1` (configuration not stated) the “activity, negative = inhibition” value was -6.99% [at 102 µM] (inactive). In the case of `CN(C)c1ccnc2sc3c(=O)n(Cc4ccccc4)cnc3c12`, the “activity, negative = inhibition” value is reported as 26.4% [at 0.501 µM] (inactive). In the case of `C=CCNC(=S)N/N=C/c1ccc(C)s1`, the activity, negative = inhibition is reported as 72.7% [at 12.7 µM] (inactive). `O=[N+]([O-])c1ccc(N/N=C/c2ccccc2)cc1` was tested, and the “activity, negative = inhibition” value was -4.27% [at 102 µM] (inactive). In the case of `O=C(c1ccc(F)c(S(=O)(=O)N2CCOCC2)c1)N(CCc1ccccc1)Cc1ccccc1`, the “activity, negative = inhibition” value is reported as -4.88% [at 102 µM] (inactive). For `O=C(Nc1ccc(F)cc1)N1CCN(c2ccc(F)cc2)CC1`, the Potency was “inactive”. With `Cc1cccc(-n2cnc(C(=O)NNC(=S)Nc3ccccc3)c2)n1` the Potency was 28.2 µM (active). In the case of `COc1cccc(NC(=O)Cn2c(=O)cc(C)c3c(C)nn(-c4cccc(F)c4)c32)c1`, the “activity, negative = inhibition” value is reported as 6.73% (inactive). For `CCOC(=O)c1c(C)[nH]c(CCC(=O)NCCCN2CCN(c3cccc(Cl)c3)CC2)c1C`, the “activity, negative = inhibition” value was 1.4% (inactive). `COc1ccc(CN2CCC(n3nccc3NC(=O)CCCc3ccccc3)CC2)cc1C` was tested, and the “activity, negative = inhibition” value was 24.6% [at 102 µM] (inactive). In the case of `O=C(NCC(c1ccco1)N1CCc2ccccc21)c1cccc(F)c1` (configuration not stated), the Potency is reported as 50.1 µM (active). `COc1ccc(Cn2c(=S)[nH]c3cc(C(=O)NCCCN4CCOCC4)ccc3c2=O)cc1` was tested, and the Potency was 10 µM (active). With `COc1ccc(C2NC(=O)N(C)C3=C2C(=O)N(c2ccc(C(=O)O)cc2)C3)cc1` (configuration not stated) the “activity, negative = inhibition” value was -0.267% (inactive).
